Test results published in PubChem BioAssay (NCATS).
Inconclusive results are not listed. The source made the active and inactive calls.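 How the source made its calls: active means dose-dependent loss of cell ATP signal giving a full or clear fitted curve, ranked by lower potency value; inconclusive means weak partial curve or response only at the top dose; inactive means no loss of viability signal.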

assay: Cell Viability - Jurkat (AID 426); conditions: qHTS;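 further: cells exposed to compound for 40 hours at 37 °C before ATP read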
Excerpt: NIH Chemical Genomics Center [NCGC]
NIH Molecular Libraries Screening Centers Network [MLSCN]
National Institutes of Environmental Health Sciences [NIEHS]
National Toxicology Program [NTP]
We have developed a 1536-well cell-based assay for quantitative high throughput screening (qHTS) against a number of cell lines to determine in vitro cytotoxicity of small molecules. This particular assay uses the Jurkat cell line (Clone E6-1) which is derived from the human T cell leukemia.
NCGC Assay Protocol Summary:
The CellTiter-Glo luminescent cell viability assay (Promega) is a homogeneous method to measure the number of viable cells in culture. The end point readout of this assay is based on quantitation of intracellular ATP, an indicator of metabolic activity, using the luciferase reaction. Luciferase catalyzes the oxidation of beetle Luciferin to oxyluciferin and light in the presence of ATP. The luminescent signal is proportional to amount of ATP present.
Using the CellTiter-Glo luminescent cell viability assay, the amount of cellular ATP was measured in the Jurkat cell line with complete culture medium following compound treatment for 40 hours. The assay was performed in opaque white Kalypsys 1536-well plates. In the screen, tamoxifen and doxorubicin were used as positive controls. Library compounds were measured for their ability to cause acute toxicity in the cell line, as reflected by a decrease in intracellular ATP levels, in a concentration-dependent manner. […] AC50 values were determined from concentration-response data modeled with the standard Hill equation.
qHTS protocol for CellTiter Glo Jurkat cellular assay
[Step] [Parameter] [Value] [Description]
1. Reagent; 5 uL; 5000 Jurkat cells/well
3. Controls; 23 nL; Tamoxifen 0.34 uM to 100 uM & Doxorubicin 0.02 nM to 100 uM
4. Time; 40 hr; 37 °C incubation
5. Reagent; 5 uL; CellTiter Glo reagent
6. Time; 20 min; Room Temperature
7. Detection; Luminescence; Viewlux plate reader
Keywords: cell viability, cytotoxicity, Jurkat cell line, luminescence, NTPHTS, NTPHTS_NCGC, NIEHS, EPA, DSSTox, MLSMR, MLSCN, NIH Roadmap, qHTS, NCGC
Potency means the concentration at half of the fitted maximal effect.

Row | SMILES | Potency
1 | Cc1c2ccccc2c(C)c2c1ccc1ccccc12 | 36.6 µM (active)
2 | Cc1ccc(S(N)(=O)=O)cc1 | > 92 µM (inactive)
3 | CCCCC(CC)COC(=O)COc1ccc(Cl)cc1Cl (stereo not given) | > 92 µM (inactive)
4 | Cc1cc(=O)oc2cc(O)cc(O)c12 | > 92 µM (inactive)
5 | C=Cc1cccc(C)c1 | > 92 µM (inactive)
6 | CCCCCCN | > 92 µM (inactive)
7 | Oc1c(Cl)cc(Cl)c(Cl)c1Cl | 57 µM (active)
8 | CCCCCCCCC1CO1 (stereo not given) | > 92 µM (inactive)
9 | c1ccc2c(c1)ccc1ccccc12 | > 92 µM (inactive)
10 | Cc1ccc(N)cc1[N+](=O)[O-] | > 92 µM (inactive)
11 | Nc1cc(C(=O)O)c(O)c(S(=O)(=O)O)c1 | > 92 µM (inactive)
12 | CC(=O)OC(C(=O)c1ccccc1)c1ccccc1 (stereo not given) | > 92 µM (inactive)
13 | N=C1C=CC(=C(c2ccc(N)cc2)c2ccc(N)cc2)C=C1 | 15.1 µM (active)
14 | CC(=O)Nc1cccc(C)c1 | > 92 µM (inactive)
15 | O=[N+]([O-])c1ccc(F)cc1F | > 92 µM (inactive)
16 | O=C(O)c1cc(N=Nc2ccc([N+](=O)[O-])cc2)ccc1O | > 92 µM (inactive)
17 | CCCCCCCCOc1ccc(C(=O)O)cc1 | > 92 µM (inactive)
18 | O=C(O)/C=C/c1ccc(/C=C/C(=O)O)cc1 | > 92 µM (inactive)
19 | c1cc2c3c(c1)ccc1cccc(c13)C2 | > 92 µM (inactive)
20 | CCCCOC(=O)COc1ccc(Cl)cc1Cl | > 92 µM (inactive)

Row | SMILES | Potency
21 | Cc1cccnc1 | > 92 µM (inactive)
22 | Nc1ccc2c(c1)C(=O)c1ccccc1C2=O | 49.6 µM (inactive)
23 | Cc1ccc(C(=O)O)cc1[N+](=O)[O-] | > 92 µM (inactive)
24 | CC(CCC(=O)O)(c1ccc(O)cc1)c1ccc(O)cc1 | > 92 µM (inactive)
25 | OCC(CO)(CBr)CBr | > 92 µM (inactive)
26 | C=CC(=O)OCCCCCCOC(=O)C=C | 21.1 µM (active)
27 | O=[N+]([O-])c1cccc(I)c1 | > 92 µM (inactive)
28 | c1ccc2ncccc2c1 | > 92 µM (inactive)
29 | CCCCCCCC/C=C\CCCCCCCC(=O)N(CCO)CCO | 68.3 µM (active)
30 | COc1ccc(C)cc1N | > 92 µM (inactive)
31 | c1ccc(SCCSc2ccccc2)cc1 | > 92 µM (inactive)
32 | Cc1ccc2ccc3cccc4ccc1c2c34 | > 92 µM (inactive)
33 | O=C(Cl)c1ccc([N+](=O)[O-])cc1 | > 92 µM (inactive)
34 | CCCCCCc1ccc(-c2ccc(C#N)cc2)cc1 | > 92 µM (inactive)
35 | CCCCC(CC)COCCCN (stereo not given) | > 92 µM (inactive)
36 | OCC(CBr)(CBr)CBr | > 92 µM (inactive)
37 | S=C(NC1CCCCC1)NC1CCCCC1 | > 92 µM (inactive)
38 | CC(C)OCC1CO1 (stereo not given) | > 92 µM (inactive)
39 | CC(C)COC(=O)COc1cc(Cl)c(Cl)cc1Cl | > 92 µM (inactive)
40 | COc1ccc(C(=O)Nc2ccccc2)cc1[N+](=O)[O-] | > 92 µM (inactive)
